A selection: hits, their analogues and other compounds. The true share with any hit is near 4.1%.
TROY signal inh: blocks TROY-dependent signaling in reporter cells | Q293 LMP1-TROYcd NF-kB luciferase reporter, 4 h | inhibition, % at 10 µM | 360,000 tested, 0.98% active | AID 1347056;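 active = compounds whose plate-normalised and pattern-corrected inhibition of the luciferase reporter signal at the single screening dose is 50% or more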
Peg3 promoter: inhibitors of Peg3 promoter | 360,000 tested, 1.7% active | inhibition, % at 20 µM | HeLa PEG-Prom luciferase reporter, luminescence, overnight;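 active = inhibition of at least 50% at 20 µM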
Shn3 3UTR inh: reduces Shn3 3'UTR luciferase signal in osteoblasts; Clone20 osteoblast Shn3 3'UTR firefly luciferase, 24 h; inhibition, % at 12.5 µM; 360,000 tested, 0.52% active; AID 588674;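 active = mean inhibition of at least 75% with every replicate also reaching 75%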
TWEAK-Fn14 inh: inhibitors of TWEAK-Fn14 interaction signaling. inhibition, % at 10 µM. TWEAK-stimulated Fn14 reporter cells, luciferase luminescence, 8 h. AID 1159606. 360,000 tested, 2% active; in the data active = inhibition above about 50%
LMP1 NFkB inh: inhibitors of Epstein-Barr LMP1-induced NF-kappaB reporter | 350,000 tested, 0.69% active | inhibition, % at 12.5 µM | LMP1-induced NF-kappaB luciferase reporter cells, luminescence; in the data active = inhibition above about 41%
TRPM1 prom inh: reduces MITF-dependent TRPM1 promoter luciferase signal; SK-MEL-5 TRPM1 promoter luciferase, 24 h; inhibition, % at 12.5 µM; 330,000 tested, 0.83% active; AID 488899;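 active = mean inhibition across replicates of 60% or more, whatever share of single replicates reaches that level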
Hits are given with their value.

Screening N#CCCCc1cn(-c2nc3ccccc3s2)nn1 returned TROY signal inh inactive and TWEAK-Fn14 inh inactive.
COc1ccccc1NC(=O)c1sc2ncn(Cc3ccc(C)cc3)c(=O)c2c1C was read as TROY signal inh inactive, Peg3 promoter 52, Shn3 3UTR inh inactive, TWEAK-Fn14 inh inactive, LMP1 NFkB inh inactive and TRPM1 prom inh inactive.
N#CCCNS(=O)(=O)c1ccc(C(=O)OCCCOC(=O)c2ccc(S(=O)(=O)NCCC#N)cc2)cc1 was read as TROY signal inh inactive, Peg3 promoter inactive, Shn3 3UTR inh inactive, TWEAK-Fn14 inh inactive, LMP1 NFkB inh inactive and TRPM1 prom inh inactive.
O=C(NC(NC(=S)Nc1cccc(Cl)c1)C(Cl)(Cl)Cl)OCc1ccccc1 (stereo not drawn) was read as TROY signal inh 58, Peg3 promoter 53, Shn3 3UTR inh inactive, TWEAK-Fn14 inh 54, LMP1 NFkB inh inactive and TRPM1 prom inh inactive.
N=c1n(CCO)c2ccccc2n1Cc1ccccc1Cl was read as TROY signal inh inactive, Peg3 promoter inactive, Shn3 3UTR inh inactive, TWEAK-Fn14 inh inactive, LMP1 NFkB inh inactive and TRPM1 prom inh inactive.
For COc1ccccc1NC(=O)Nc1ccc2c(c1)nc(C)n2C the results were TROY signal inh inactive, Peg3 promoter inactive, Shn3 3UTR inh inactive, TWEAK-Fn14 inh inactive, LMP1 NFkB inh inactive and TRPM1 prom inh inactive.
Screening N=c1n(CCO)c2ccccc2n1CCOc1ccc(Cl)cc1Cl returned TROY signal inh inactive, Peg3 promoter 103, Shn3 3UTR inh inactive, TWEAK-Fn14 inh inactive, LMP1 NFkB inh inactive and TRPM1 prom inh inactive.
Screening CCN1CCN(Cc2ccc(NC(=O)c3cc(NC(=O)c4ccc5n[nH]nc5c4)cc(OC)c3)cc2C(F)(F)F)CC1 returned TROY signal inh inactive, Peg3 promoter inactive, Shn3 3UTR inh inactive, TWEAK-Fn14 inh inactive, LMP1 NFkB inh inactive and TRPM1 prom inh inactive.
`CCOc1ccc(C(=O)/C=C/c2cc(OC)c(OC)c(OC)c2)cc1` gave TROY signal inh inactive, Peg3 promoter 62, Shn3 3UTR inh inactive, TWEAK-Fn14 inh inactive, LMP1 NFkB inh inactive and TRPM1 prom inh inactive.
O=c1/c(=C\c2cccc(O)c2)sc2nc(-c3ccccc3)c(-c3ccccc3)n12 was read as TROY signal inh inactive, Peg3 promoter inactive, Shn3 3UTR inh inactive, TWEAK-Fn14 inh inactive, LMP1 NFkB inh inactive and TRPM1 prom inh inactive.
For O=C(N[C@H](Cc1cc(=O)[nH]c2ccccc12)C(=O)O)c1ccc(Cl)cc1 the results were TROY signal inh inactive, Peg3 promoter inactive, Shn3 3UTR inh inactive, TWEAK-Fn14 inh inactive, LMP1 NFkB inh inactive and TRPM1 prom inh inactive.
CN(C)Cc1ccc(-c2nc3cccc4c3n2CCNC4=O)cc1 was read as TROY signal inh inactive, Peg3 promoter 58, Shn3 3UTR inh inactive, TWEAK-Fn14 inh inactive, LMP1 NFkB inh inactive and TRPM1 prom inh inactive.
Cc1cc(C)c(-c2c(O)c3cccc4c3n(c2=O)CCC4)c(C)c1 was read as TROY signal inh inactive, Peg3 promoter inactive, Shn3 3UTR inh inactive, TWEAK-Fn14 inh 56, LMP1 NFkB inh inactive and TRPM1 prom inh inactive.
COc1ccc(NC(=S)N(CCCN2CCCC2)Cc2cccn2Cc2ccc(Cl)cc2)cc1Cl was read as TROY signal inh inactive, Peg3 promoter 103, Shn3 3UTR inh inactive, TWEAK-Fn14 inh inactive, LMP1 NFkB inh inactive and TRPM1 prom inh inactive.
Cc1cccc2nc(CSc3nnc4ccccn34)cn12 was read as TROY signal inh inactive, Peg3 promoter inactive, Shn3 3UTR inh inactive, TWEAK-Fn14 inh 50.2, LMP1 NFkB inh inactive and TRPM1 prom inh inactive.
For COc1ccc(C2c3ccc4ccccc4c3Oc3ncn(CCN4CCOCC4)c(=N)c32)cc1 (stereo not drawn) the results were TROY signal inh inactive, Peg3 promoter 102, Shn3 3UTR inh inactive, TWEAK-Fn14 inh inactive, LMP1 NFkB inh inactive and TRPM1 prom inh 77.
For O=C(Nc1ccc2oc(-c3cccnc3)nc2c1)c1ccc([N+](=O)[O-])o1 the results were TROY signal inh inactive, Peg3 promoter 108, Shn3 3UTR inh inactive, TWEAK-Fn14 inh inactive, LMP1 NFkB inh inactive and TRPM1 prom inh 71.
Screening OCCCNc1ncnc2c1cnn2-c1ccc(Cl)cc1 returned TROY signal inh inactive, Peg3 promoter inactive, Shn3 3UTR inh inactive, TWEAK-Fn14 inh 68, LMP1 NFkB inh inactive and TRPM1 prom inh inactive.
For O=C(Nc1ccc2ccccc2c1)c1cnccn1 the results were TROY signal inh inactive, Peg3 promoter inactive, Shn3 3UTR inh inactive, TWEAK-Fn14 inh inactive, LMP1 NFkB inh inactive and TRPM1 prom inh inactive.
For CN(C)c1ccnc2c[cH-]cc12.[Fe].c1ccc(-[c-]2[c-](-c3ccccc3)[c-](-c3ccccc3)[c-](-c3ccccc3)[c-]2-c2ccccc2)cc1 (stereo not drawn) the results were TROY signal inh inactive, Peg3 promoter 96, Shn3 3UTR inh inactive, TWEAK-Fn14 inh inactive, LMP1 NFkB inh inactive and TRPM1 prom inh inactive.
For Fc1ccc(NC(=S)NN=Cc2ccccc2Cl)cc1 the results were TROY signal inh inactive, Peg3 promoter inactive, Shn3 3UTR inh inactive, TWEAK-Fn14 inh inactive, LMP1 NFkB inh inactive and TRPM1 prom inh inactive.
Screening COc1cccc(C(=O)NCCCNc2nc3cc(C)cc(C)c3cc2C#N)c1 returned TROY signal inh inactive, Peg3 promoter 66.0, Shn3 3UTR inh inactive, TWEAK-Fn14 inh inactive and LMP1 NFkB inh inactive.
`CC(=O)/C(C(=N)N1CCN(c2cccc(Cl)c2)CC1)=C(\C)O` gave TROY signal inh 57, Peg3 promoter inactive, Shn3 3UTR inh inactive, TWEAK-Fn14 inh 75, LMP1 NFkB inh inactive and TRPM1 prom inh inactive.
COc1cc(-c2nc(-c3ccccc3)c(-c3cccs3)[nH]2)cc(OC)c1O was read as TROY signal inh inactive, Peg3 promoter inactive, Shn3 3UTR inh inactive, TWEAK-Fn14 inh inactive, LMP1 NFkB inh inactive and TRPM1 prom inh inactive.
C/C(=N/NS(=O)(=O)c1cccc([N+](=O)[O-])c1)c1ccncc1 was read as TROY signal inh inactive, Peg3 promoter inactive, Shn3 3UTR inh inactive, TWEAK-Fn14 inh inactive, LMP1 NFkB inh inactive and TRPM1 prom inh inactive.
O=C1NC(=S)N/C1=C\c1cccc([N+](=O)[O-])c1 was read as TROY signal inh inactive, Peg3 promoter inactive, Shn3 3UTR inh inactive, TWEAK-Fn14 inh inactive, LMP1 NFkB inh inactive and TRPM1 prom inh inactive.
Cc1ccc(F)cc1NC(=O)CSCc1nc2sc(C)c(C)c2c(=O)[nH]1 was read as TROY signal inh inactive, Peg3 promoter inactive, Shn3 3UTR inh inactive, TWEAK-Fn14 inh inactive, LMP1 NFkB inh inactive and TRPM1 prom inh inactive.
`O=C(Nc1ccccc1Oc1ccccc1)c1cc([N+](=O)[O-])ccc1Cl` gave TROY signal inh inactive, Peg3 promoter inactive, Shn3 3UTR inh inactive, TWEAK-Fn14 inh 54, LMP1 NFkB inh inactive and TRPM1 prom inh inactive.

Source: PubChem (several laboratories)
